Hits are enriched below; roughly 18% of the tested compounds scored in any of these assays.
PLK1 PBD block: qHTS for Inhibitors of PLK1-PDB (polo-like kinase 1 - polo-box domain): Primary Screen; Serine/threonine-protein kinase PLK1 (Homo sapiens), P53350; Plk1 PBD binding of FITC phosphopeptide, fluorescence polarization; AID 720504, 2013; Potency, µM, without a hit: max response, negative = inhibition, usual class: inhibitors; actives 2.8% (n = 360,000); further: series mostly up to about 57 µM; nearly all actives have a fitted effect of over 65% in size
TDP1 inh: qHTS Assay for Inhibitors of Tyrosyl-DNA Phosphodiesterase (TDP1). Tyrosyl-DNA phosphodiesterase 1 (Homo sapiens), Q9NUW8. recombinant TDP1, AlphaScreen DNA substrate cleavage. Potency, µM (highest dose often 130 µM), for inactives: at the highest dose activity change, negative = inhibition, usual class: inhibitors. actives 0.28% (n = 350,000); further: nearly all actives have a fitted effect of over 40% in size
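Signal: AlphaScreen proximity between streptavidin donor and anti-FITC acceptor beads on intact substrate. Reaction: Tdp1 1 nM, substrate 15 nM final, 5 min RT after 15 min compound preincubation.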
VDR inhibitor: Inhibitors of the vitamin D receptor (VDR): qHTS | Vitamin D3 receptor (Homo sapiens), P11473 | Potency, µM, for the others: max response, negative = inhibition, actives largely listed as inhibitors | actives 0.93% (n = 400,000) | VDR-SRC2-3 peptide fluorescence polarization, 2 h
Target sequence (P11473 whole entry, looked up): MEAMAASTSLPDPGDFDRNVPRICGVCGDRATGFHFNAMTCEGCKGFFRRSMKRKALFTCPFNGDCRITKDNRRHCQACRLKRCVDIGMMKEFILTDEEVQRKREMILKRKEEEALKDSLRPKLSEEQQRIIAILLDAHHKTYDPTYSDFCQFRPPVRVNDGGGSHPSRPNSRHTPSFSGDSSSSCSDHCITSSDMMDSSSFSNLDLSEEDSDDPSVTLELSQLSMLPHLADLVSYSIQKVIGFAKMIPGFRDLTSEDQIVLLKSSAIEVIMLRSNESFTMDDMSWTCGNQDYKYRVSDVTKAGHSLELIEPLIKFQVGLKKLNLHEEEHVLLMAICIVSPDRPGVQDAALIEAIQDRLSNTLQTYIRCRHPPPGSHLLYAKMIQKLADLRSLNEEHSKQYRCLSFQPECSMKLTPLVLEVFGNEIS
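Inhibition of the VDR/SRC2-3 peptide interaction is quantified by fluorescence polarization. Compounds (23 nl, pintool) incubate with the reagents for 2 hours at ambient room temperature.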
GCN5L2 inh: qHTS Assay for Inhibitors of GCN5L2 | Histone acetyltransferase KAT2A (Homo sapiens), Q92830 | GCN5L2 HAT assay, ThioGlo1 CoA-SH fluorescence | Potency, µM (titrated, usually from 58.9 µM), for inactives: at the highest dose activity change, negative = inhibition, usual class: inhibitors | actives 0.21% (n = 390,000)
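qHTS, 1536-well. 20nM enzyme, pH 7.5 HEPES/EDTA/Tween-20 buffer; 15 min compound preinc., RT. Start: 75uM H3(1-25), 70uM AcCoA, 50uM ThioGlo1. Read Ex340/Em540 at t=0 (autofluorescence flag) and t=20 min.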
TDP1 cell CPT: qHTS for Inhibitors of human tyrosyl-DNA phosphodiesterase 1 (TDP1): qHTS in cells in presence of CPT | chicken DT40 Tdp1-/-;hTDP1 cells + 20 nM CPT, ATP luminescence, 48 h | Potency, µM (titrated, usually from 46.2 µM), without a hit: top-dose activity change, negative = growth inhibition, actives largely listed as inhibitors | actives 12% (n = 420,000) | AID 686979, 2013; further: nearly all actives have a fitted effect of over 55% in size
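Cell growth measured by CellTiter-Glo luminescence after a minimum 48 h, 37 C compound exposure with 20 nM CPT in Tdp1-knockout DT40 cells stably expressing hTDP1, seeded 400/well; qHTS titration format.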
TDP1 cell noCPT: qHTS for Inhibitors of human tyrosyl-DNA phosphodiesterase 1 (TDP1): qHTS in cells in absence of CPT; DT40 Tdp1-/- hTDP1 cells, no CPT, ATP luminescence, 48 h; actives 15% (n = 420,000); Potency, µM (highest dose often 46.2 µM), without a hit: top-dose activity change, negative = growth inhibition, usual class: inhibitors; further: nearly all actives have a fitted effect of over 55% in size
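Compound effects on proliferation are scored in DT40 Tdp1-/-;hTDP1 cells in the absence of CPT. ATP levels (CellTiter-Glo luminescence) are recorded after a ≥48 hr, 37 °C incubation.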
Starred values were filed as active, the others as inactive; u = inconclusive; x = no result shown; ! = not confirmed by another sample; [ ] = dose if it differs, or a comment. The call rests on the fitted dose curve; in most records, active means well fitted curve in the direction sought with a large enough effect; inconclusive means small, poorly fitted or top-dose-only effect, or another doubt; inactive means no such curve, though single readings can be large; an effect the other way counts as inactive or inconclusive. On the % scale 0 is the no-effect control and ±100 the full control effect; potency means the concentration at half of the fitted maximal effect.

SMILES | PLK1 PBD block | TDP1 inh | VDR inhibitor | GCN5L2 inh | TDP1 cell CPT | TDP1 cell noCPT
ClC(Cl)c1ccccc1 | x | 12.7% | x | x | x | x
CCCC1=C(C(=O)OCC)C2(C(=O)Nc3ccccc32)C(C#N)=C(N)O1 (stereo not given) | 2.8% | 2.0% | 15.3% | 5.1% | u | -23.3%
O=[N+]([O-])c1cc(F)c(N2CCCC2)cc1N1CCNCC1 | x | -1.2% | x | -3.6% | x | x
COCCNC(=O)CN1C(=O)C(C)N=C(c2ccccc2)c2cc(Cl)ccc21 (stereo not given) | -11.0% | x | -24.2% | -2.7% | 0.6% | -11.6%
Cc1cccc(C)c1NC(=O)CN1CCCC1 | -10.9% | -0.7% | -2.3% | -9.4% | 2.8% | 5.2%
OCCN1CCN(CC/C=C2/c3ccccc3Sc3ccc(Cl)cc32)CC1 | 5.6% | x | -2.4% | 1.1% | u | 23.1µM*
Cc1cccc(OC(=O)N2CCOCC2)c1 | -0.8% | 9.6% | 8.9% | -0.9% | -18.4% | -0.5%
CCOC(=O)[C@]12Cc3cc(N(C)C)ccc3[C@H]1N(Cc1ccccc1)C(=O)c1ccccc12 | -17.2% | x | -5.0% | x | 13µM* | 6.51µM*
COC(=O)[C@@]1(C)[C@H]2C(=O)N(Cc3ccccc3)C(=O)[C@H]2[C@H]2CN=C(SCc3ccc(Cl)cc3)N21 | -6.6% | 1.0%[56.1 µM] | -0.7% | -5.7% | u | u
COc1ccccc1-n1c(-c2cccs2)nc2ccccc2c1=O | 1.2% | 3.6% | -16.9% | -5.0% | 14.6µM* | 13µM*
Nc1c2c(nc3sc4c(c13)CCCC4)CCCCC2 | -8.6% | 2.8% | -2.3% | -4.8% | u | 18.4µM*
Nc1c(Cl)c(Cl)nc(C(=O)O)c1Cl | x | 16.6% | x | x | x | x
Cc1oc(-c2ccccc2)nc1CN1C(=O)CN=C(c2ccccc2)c2ccccc21 | 5.0% | 5.3% | -7.1% | -5.0% | 18.4µM* | u
COc1ccc(C(c2nnnn2-c2ccc3c(c2)OCCO3)N2CCC3(CC2)C(=O)NCN3c2ccccc2)cc1 (stereo not given) | -1.8% | x | x | x | u | 25.9µM*
Cc1ccc2c(c1)C1(CCN(CCc3nc(-c4ccccc4)oc3C)CC1)OC(=O)N2 | x | 20.0% | 9.8% | -24.2% | x | x
Cc1nc2ccccc2n1C1CCN(Cc2nnnn2CCc2ccccc2)CC1 | -1.9% | 3.9% | -10.9% | 2.0% | u | u
COC(=O)C1=C(c2cccc(OCc3ccccc3)c2)C[C@@H]2CC[C@H]1N2C(=O)NCc1ccccc1OC | -12.9% | 1.9% | -17.9% | -6.6% | u | 23.1µM*
CC(C)(C)C(=O)N1Cc2cc(-c3ccccc3)ccc2-n2nncc2C1 | -4.9% | x | x | x | 16.4µM* | u
COCCNC(=O)c1c(N)n(CCC(C)C)c2nc3ccccc3nc12 | -10.2% | -13.1% | u | -18.6% | 11.6µM* | 18.4µM*
COc1cc2cc(C(=O)N3CC(COS(C)(=O)=O)c4ccc(O)cc43)[nH]c2c(OC)c1OC (stereo not given) | -18.2% | x | -3.1% | x | -102.0% | -104.2%
CCc1nc(SC)ncc1C(=O)Nc1ccc(Cl)cc1C(=O)c1ccccc1 | x | 3.7% | 0.2% | -8.8% | -0.9% | u
O=C(O)c1ccc[nH]c1=S | u | -2.7% | 8.7% | -4.4% | 3.6% | -19.5%
CCOC(=O)[C@]12Cc3cc(C)ccc3[C@H]1N(CCC(=O)OC)C(=O)c1ccccc12 | 8.44µM* | x | x | x | 23.1µM* | 16.4µM*
COc1cc(C2c3cc4c(c(O)c3CC3COC(=O)C32)OCO4)cc(OC)c1OC (stereo not given) | 1.5% | 1.1% | -1.3% | 0.7% | 0.092µM* | 0.116µM*
[O-][Cl+]O | x | 6.5% | x | x | x | x
SMILES | PLK1 PBD block | TDP1 inh | VDR inhibitor | GCN5L2 inh | TDP1 cell CPT | TDP1 cell noCPT
COc1ccc(-c2nc3ccccc3c(=O)n2-c2nccs2)cc1 | 0.9% | 6.8% | 13.2% | -9.7% | u | u
CC1=C2CC3C(CC=C4C[C@@H](O)CC[C@@]43C)[C@@H]2CC[C@]12O[C@@H]1C[C@H](C)CN[C@H]1[C@H]2C (stereo not given in full) | x | 7.5% | -0.9% | -17.4% | 11.7% | -4.1%
COC(=O)C1=C(C)NC(COC(N)=O)=C(C(=O)OC(C)C)C1c1cccc(Cl)c1Cl (stereo not given) | x | x | x | x | 29.9µM* | 33.5µM*
CC1CCCCN1Cc1ccc(Cl)nc1 (stereo not given) | 0.0% | 1.3% | -5.4% | 1.6% | -2.8% | 16.6%
C=CCn1c(CSc2ccccc2[N+](=O)[O-])n[nH]c1=S | 11.9µM* | x | u | -19.5% | 4.8% | -19.6%
C[C@H]1C(=O)O[C@@H]2CCN3CC=C(COC(=O)[C@](C)(O)[C@]1(C)O)[C@H]23 | -6.0% | 3.2% | 6.3% | -6.5% | 11.6µM*! | u
CCOc1ccc2nc(NC(=O)c3cccn(Cc4ccccc4)c3=O)sc2c1 | x | 2.6% | 10.0% | 1.9% | u | u
Oc1ccc(CC2(N3CCCC3)CCCCC2)cc1 | -12.5% | x | -1.0% | -1.0% | -1.6% | -4.2%
O=S(=O)(NC1CN2CCC1CC2)c1ccc(Cl)cc1 (stereo not given) | -5.5% | 6.5% | -13.3% | -7.6% | 7.3% | 2.7%
CCOC(=O)C1(C)CCN1C(=O)c1cc(OC)c(OC)c(OC)c1 (stereo not given) | -4.4% | x | x | x | u | u
CCOC(=O)[C@]12Cc3cc(C)ccc3[C@H]1N(C1CCCCC1)C(=O)c1ccccc12 | 2.67µM* | x | x | x | 2.31µM* | 2.91µM*
C=CCn1c(O)c(C(CC)=NCc2cc(OC)cc(OC)c2)c(=O)[nH]c1=O | -4.3% | 5.6% | -5.3% | -1.7% | 7.31µM* | 7.31µM*
